Consider 15 compounds from PubChem BioAssay.

The source made the active and inactive calls.

Test [1] is described as follows: anti-His antibody binders, primary screen, artefact control for SMM control protein annotation, biochemical, small-molecule microarray, 635 nm fluorescence (AID 1128).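 Further: score merges feature fluorescence with signal-to-noise for each printed compound spot.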 As to conditions: anti-His Alexa647 antibody binding, higher = more signal.
Test [2] concerns Human papillomavirus type 1a E7 protein (residues 1-88). Briefly: HPV1a E7 small-molecule binders, primary screen, biochemical, small-molecule microarray, residues 1-88, 635 nm (AID 1129). As to conditions: small-molecule microarray binding, fluorescence 635 nm; higher = more signal.
In test [3] the target is Focal adhesion kinase 1 (Homo sapiens) (UniProt Q05397). Briefly: small-molecule microarray binders of FAK, primary screen, biochemical, 635/667 nm fluorescence, BSA, DTT (AID 1130).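 Further: composite of spot emission at 667 nm and signal to noise over triplicate slides.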 As to conditions: PTK2 binding, 635 nm fluorescence, higher = more signal.
Test [4] relates to Fibrinogen (Alexa647-labelled). Briefly: fibrinogen binders on compound microarrays, profiling panel, artefact control for SMM control-protein annotation, biochemical, small-molecule microarray, 635/667 nm fluorescence (AID 1131).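 Further: z-score merges 667 nm fluorescence with per-spot signal-to-noise over triplicate slides.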 As to conditions: fibrinogen-A647 binding fluorescence, higher = more signal.
Test [5] deals with Follistatin (Homo sapiens) (UniProt P19883). Briefly: follistatin binders on small-molecule microarrays, primary screen, biochemical, small-molecule microarray, 635/667 nm fluorescence (AID 1132). As to conditions: FST binding, 635 nm fluorescence, higher = more signal.
Test [6] concerns the target Fibroblast growth factor 2 (Homo sapiens) (UniProt P09038). Briefly: FGF2 binders on small-molecule microarrays, primary screen, biochemical, small-molecule microarray, 635/667 nm fluorescence (AID 1133). As to conditions: small-molecule microarray binding, FGF2, fluorescence 635/667; higher = more signal.
A short description of test [7]: mitochondrial membrane potential change in A549 cells, profiling panel, cell-based, JC-1 fluorescence, basal, 24 h, 100 nL (AID 1138).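 Further: A549 lung adenocarcinoma cells under basal conditions with no added stimulus; test concentration not given here.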 As to conditions: higher = more signal.
In the next test the test system is Lefty1. Briefly: Lefty1 binders on small-molecule microarrays, primary screen, biochemical, small-molecule microarray, 635/667 nm fluorescence (AID 1139). As to conditions: small-molecule microarray binding, fluorescence 635/667; higher = more signal.
Test [8] concerns wheat germ agglutinin (Triticum aestivum), Alexa647-labelled. Briefly: wheat germ agglutinin binders on compound microarrays, profiling panel, artefact control for SMM control-protein annotation, biochemical, small-molecule microarray, 635/667 nm fluorescence (AID 1140).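 Further: score merges 667 nm feature emission with signal to noise over triplicate slides.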 As to conditions: WGA-A647 binding, 635 nm fluorescence, higher = more signal.
The target in test [9] is Luciferin 4-monooxygenase (Photinus pyralis) (UniProt P08659). Briefly: firefly luciferase enzyme inhibitors, primary screen, biochemical, luminescence, purified enzyme, 2006 set (AID 1141).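 Further: cell-free assay with purified firefly luciferase at 100 ng per well in PBS; test concentration not given here.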 As to conditions: SteadyGlo luminescence, 30 min, higher = more signal, called active from +8 up or from −8 down.
Luciferin 4-monooxygenase (Photinus pyralis), sequence (P08659 whole entry, looked up): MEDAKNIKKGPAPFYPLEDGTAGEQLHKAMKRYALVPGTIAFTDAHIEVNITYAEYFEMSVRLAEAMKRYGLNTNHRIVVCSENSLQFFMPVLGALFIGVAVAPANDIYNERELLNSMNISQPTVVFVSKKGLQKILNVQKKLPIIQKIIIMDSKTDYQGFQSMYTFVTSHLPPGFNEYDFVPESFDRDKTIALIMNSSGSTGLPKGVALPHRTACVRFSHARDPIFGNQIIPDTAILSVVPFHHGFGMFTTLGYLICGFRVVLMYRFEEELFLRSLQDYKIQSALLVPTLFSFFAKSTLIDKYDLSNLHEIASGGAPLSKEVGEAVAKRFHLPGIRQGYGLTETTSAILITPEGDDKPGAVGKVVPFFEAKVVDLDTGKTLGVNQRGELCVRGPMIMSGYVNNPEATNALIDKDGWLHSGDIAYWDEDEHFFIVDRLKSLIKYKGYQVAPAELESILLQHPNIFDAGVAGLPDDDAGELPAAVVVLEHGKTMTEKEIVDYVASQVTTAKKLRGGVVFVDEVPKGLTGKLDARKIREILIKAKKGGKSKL

Focal adhesion kinase 1 (Homo sapiens), sequence (Q05397 whole entry, looked up): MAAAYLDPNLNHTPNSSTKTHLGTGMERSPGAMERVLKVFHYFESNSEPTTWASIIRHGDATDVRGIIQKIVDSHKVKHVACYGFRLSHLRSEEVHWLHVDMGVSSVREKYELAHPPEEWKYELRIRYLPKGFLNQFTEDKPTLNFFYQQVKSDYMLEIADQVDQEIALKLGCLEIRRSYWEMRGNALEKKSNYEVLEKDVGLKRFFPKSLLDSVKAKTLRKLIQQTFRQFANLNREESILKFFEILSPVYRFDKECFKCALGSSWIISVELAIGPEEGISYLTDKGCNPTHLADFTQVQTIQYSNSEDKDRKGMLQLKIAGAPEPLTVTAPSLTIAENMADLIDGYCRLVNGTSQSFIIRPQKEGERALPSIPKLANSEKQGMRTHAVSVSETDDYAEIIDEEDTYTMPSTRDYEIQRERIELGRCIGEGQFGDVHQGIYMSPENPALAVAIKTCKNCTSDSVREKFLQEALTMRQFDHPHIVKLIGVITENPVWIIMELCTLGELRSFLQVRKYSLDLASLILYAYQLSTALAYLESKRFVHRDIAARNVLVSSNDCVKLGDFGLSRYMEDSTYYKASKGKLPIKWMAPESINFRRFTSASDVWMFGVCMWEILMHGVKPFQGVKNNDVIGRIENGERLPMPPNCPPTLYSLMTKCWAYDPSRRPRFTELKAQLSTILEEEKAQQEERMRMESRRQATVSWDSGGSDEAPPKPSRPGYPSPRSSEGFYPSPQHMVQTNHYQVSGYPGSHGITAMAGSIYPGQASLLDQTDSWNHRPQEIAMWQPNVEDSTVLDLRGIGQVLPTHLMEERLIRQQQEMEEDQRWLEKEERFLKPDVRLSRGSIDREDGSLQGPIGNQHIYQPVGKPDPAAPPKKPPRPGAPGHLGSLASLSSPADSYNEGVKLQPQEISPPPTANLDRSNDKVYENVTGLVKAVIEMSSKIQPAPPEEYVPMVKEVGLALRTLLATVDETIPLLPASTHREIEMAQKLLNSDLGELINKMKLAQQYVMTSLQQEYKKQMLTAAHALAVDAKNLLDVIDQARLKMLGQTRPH
Follistatin (Homo sapiens), sequence (P19883 whole entry, looked up): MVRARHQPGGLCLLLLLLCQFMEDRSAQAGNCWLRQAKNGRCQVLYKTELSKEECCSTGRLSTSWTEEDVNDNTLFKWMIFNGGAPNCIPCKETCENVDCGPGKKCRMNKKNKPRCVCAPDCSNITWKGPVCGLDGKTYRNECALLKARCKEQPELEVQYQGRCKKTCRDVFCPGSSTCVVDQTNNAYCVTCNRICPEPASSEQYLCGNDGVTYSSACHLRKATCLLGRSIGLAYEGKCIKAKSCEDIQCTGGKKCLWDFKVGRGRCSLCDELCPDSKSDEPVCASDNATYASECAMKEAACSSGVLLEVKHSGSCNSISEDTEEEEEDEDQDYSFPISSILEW
Fibroblast growth factor 2 (Homo sapiens), sequence (P09038 whole entry, looked up): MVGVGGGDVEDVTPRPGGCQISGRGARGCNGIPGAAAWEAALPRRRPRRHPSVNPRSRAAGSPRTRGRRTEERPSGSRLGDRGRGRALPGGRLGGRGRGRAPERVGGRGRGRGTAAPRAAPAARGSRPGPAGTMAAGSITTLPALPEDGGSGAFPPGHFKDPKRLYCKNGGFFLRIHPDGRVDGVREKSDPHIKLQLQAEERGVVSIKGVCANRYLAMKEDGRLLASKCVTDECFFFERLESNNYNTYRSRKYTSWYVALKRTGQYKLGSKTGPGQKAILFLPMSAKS

On to `COc1ccc([Si](C)(C)[C@H]2[C@H](CC(=O)N3CCC[C@H]3CO)O[C@@]3(C(=O)N(Cc4ccc(N5C(=O)c6cccc7cccc5c67)cc4)c4ccccc43)[C@@H]2C)cc1`, for which the composite z-score in test [1] came out at 1.7; in test [2] it was 1.17; in test [3] it was 1.18; in test [4], 0.864; in test [5], 1.07; in test [6] it was 1.21. Besides, the values for the composite z-score (with Lefty1; in test [8]) were 1.48 and 0.682, respectively. In addition, the z-score is 0.285 in [7] and 0.0355 (inactive) in [9].
With `COC(=O)[C@@]1(Cc2ccccc2N=[N+]=[N-])N=C(c2ccc(OCCCO)cc2)O[C@H]1c1ccccc1`, the composite z-score was 2.23 in [1]; 1.13 in test [2]; 0.771 in test [3]; 0.422 in test [4]; 0.465 in test [5]; 0.19 in [6]. Also, the composite z-score with Lefty1 amounted to 0.138; in test [8], 0.0657. Also, the values for the z-score in [7] and in test [9] were -1.26 and -2.7 (inactive), respectively.
With `COCCCNC(=O)[C@@H]1c2ccccc2C(=O)N(c2ccc(C)cn2)[C@H]1c1ccc(CO)cc1`, the composite z-score was -0.346 in test [1]; -1.11 in test [2]; -1.24 in test [3]; -1.04 in [4]; -1.25 in test [5]; -2.41 in test [6]. In addition, the composite z-score with Lefty1 is -1.03; in [8], 0.0195. The z-score was -0.758 in test [7] and 0.195 (inactive) in [9].
As for `COC(=O)[C@@]1(Cc2ccc(OC)cc2)[C@H]2c3cc(C(=O)N4CCCC4)n(CCF)c3C[C@H]2CN1C(=O)c1ccccc1`, the composite z-score was 2.31 in [1]; 1.17 in test [2]; 0.896 in test [3]; 1.04 in test [4]; 0.411 in test [5]; -0.0251 in test [6]. The composite z-score in the test on Lefty1 is -0.3; in test [8], 1.06. Besides, the values for the z-score in test [7] and in [9] were -1.32 and 1.49 (inactive), respectively.
Consider `CN(C)CCCN1C(=O)[C@@]2(Cc3ccccc31)c1ccccc1C(=O)N(Cc1ccccc1)[C@H]2c1ccc(CO)cc1`, for which the composite z-score in test [1] is -0.201; in [2], -0.153; in test [3] it was -0.0553; in [4], 0.385; in test [5], 0.375; in test [6], 0.144. Moreover, the composite z-score came to 0.122 in the test with Lefty1 and 0.111 in test [8]. Also, the values for the z-score in test [7] and in test [9] were -0.548 and 1.09 (inactive), respectively.
`[N-]=[N+]=NCc1ccccc1C[C@@]1(C(=O)NCCN2CCOCC2)N=C(c2ccc(OCCCO)cc2)O[C@@H]1c1ccccc1CN=[N+]=[N-]`: the composite z-score in test [1] was 2.12; in test [2], 1.21; in [3], 0.366; in test [4] it was 0.973; in [5], 1.45; in [6], 0.672. Further, the composite z-score is 0.785 in the test with Lefty1 and 0.59 in [8]. For the same compound, the z-score was 1.08 in test [7] and -1.36 (inactive) in test [9].
With `COc1ccc(C#Cc2ccc3c(c2)[C@]2(C(=O)N3)[C@H](c3ccc(OCCO)cc3)N3[C@H](c4ccccc4)[C@H](c4ccccc4)OC(=O)[C@H]3[C@@H]2C(=O)N2CCN(c3ncccn3)CC2)cc1`, the composite z-score in [1] was 0.197; in test [2], 0.816; in [3], 0.0451; in test [4] it was 0.771; in test [5], 1.01; in [6] it was 0.0495. Also, the values for the composite z-score (in the test on Lefty1; in [8]) were 0.305 and 0.776, respectively. For the same compound, the z-score was -1.38 in test [7] and 0.713 (inactive) in test [9].
Turning to `CCCCCCCCCCC(O)C1C=CC2C(=O)NC(=O)C2N1Nc1ccccn1` (stereo not given), the composite z-score is 0.121 in test [1]; 0.749 in [2]; 0.675 in [3]; 0.666 in test [4]; -0.008 in [5]; -1.4 in test [6]. In addition, the composite z-score in the test with Lefty1 is -0.458; in test [8], 0.331. In addition, the z-score in test [7] is 0.706; in [9] it was -0.765 (inactive).
Regarding `COC(=O)[C@@]1(Cc2ccc(F)cc2)[C@H]2c3cc(C(=O)N(C)C)n(CCSCCO)c3C[C@H]2CN1C(=O)c1ccccc1`, the composite z-score is 2.06 in [1]; 0.674 in [2]; 0.879 in test [3]; 0.241 in test [4]; 0.297 in test [5]; -0.254 in test [6]. Besides, the values for the composite z-score (in the test with Lefty1; in [8]) were -0.601 and 0.45, respectively. Besides, the z-score is 0.554 in test [7] and 0.0635 (inactive) in test [9].
With `C[N+](C)(C)CCCC[C@@H]1NC(=O)[C@H]2C[C@@H](C(=O)NCCCCCCN)[C@@H](c3cccc(OCCO)c3)N2C1=O`, the composite z-score was determined as 0.711 in test [1]; 1.21 in [2]; 0.209 in test [3]; 0.704 in [4]; 1.4 in test [5]; 1.51 in test [6]. The values for the composite z-score (in the test with Lefty1; in [8]) were 1.67 and 1.13, respectively. Besides, the z-score in test [7] is -0.798; in [9], 0.815 (inactive).
For the compound `NC(=O)NCC#Cc1ccc2c(c1)[C@]1(C(=O)N2)[C@H](c2ccc(O)cc2)N2[C@H](c3ccccc3)[C@H](c3ccccc3)OC(=O)[C@H]2[C@@H]1C(=O)NC[C@H](O)c1ccccc1`, the composite z-score was -0.652 in test [1]; -0.843 in test [2]; -0.126 in test [3]; -1.74 in test [4]; -2.12 in test [5]; -1.11 in test [6]. The composite z-score in the test with Lefty1 was -3.02; in [8], -1.82. Moreover, the z-score was 0.717 in test [7] and -0.498 (inactive) in test [9].
Regarding `O=C1C2C=CC(C(O)c3ccc(Br)cc3)N(Nc3ccccc3)C2C(=O)N1c1ccccc1` (stereo not given), the composite z-score in [1] is 0.0876; in test [2] it was 1.14; in [3] it was 0.081; in test [4], 0.572; in test [5], 0.52; in test [6] it was -0.364. For the same compound, the values for the composite z-score (with Lefty1; in test [8]) were -0.51 and 1.09, respectively. The z-score is 0.0103 in test [7] and 0.296 (inactive) in [9].
Regarding `CC(C)c1ccc(NN2C(C(O)c3cccs3)C=CC3C(=O)N(c4ccccc4)C(=O)C32)cc1` (stereo not given), the composite z-score in [1] was 0.548; in [2], 1.24; in test [3], 0.814; in test [4] it was 1.03; in [5], 0.963; in test [6], -0.737. Further, the composite z-score with Lefty1 turned out to be 0.0247; in test [8], 1.06. The z-score is -1.13 in [7] and -0.893 (inactive) in test [9].
Turning to `COc1ccc([Si](C)(C)[C@@H]2[C@@H](CCO)O[C@]3(C(=O)N(Cc4ccccc4)c4ccc(N5CCCCC5=O)cc43)[C@H]2C)cc1`, the composite z-score in test [1] turned out to be 1.47; in test [2], 1.17; in test [3] it was 1.61; in test [4] it was 0.734; in test [5], 1.13; in test [6], 0.634. In addition, the composite z-score in the test with Lefty1 is 0.788; in [8] it was 0.184. In addition, the z-score in test [7] was -0.167; in test [9] it was 0.0481 (inactive).
For `C=C(COC)C(=O)CC[C@H](OC(=O)c1ccccc1-c1ccccc1C(=O)O)c1ccc(CO)o1`, the composite z-score was 0.581 in [1]; 0.154 in test [2]; 0.36 in test [3]; -0.576 in test [4]; 1.35 in test [5]; 1.66 in test [6]. Further, the results for the composite z-score (with Lefty1; in test [8]) were 1.5 and -0.2, respectively. Also, the z-score in test [7] was -0.666; in test [9], -0.846 (inactive).
